Pf growth 48h: P. falciparum growth inhibition at 48 hours (one generation) | 5.9% of 310,000 active | Potency, µM (series often up to 28.7 µM), without a hit: at the highest dose activity change, negative = inhibition, most hits filed as inhibitors | P. falciparum luciferase growth in erythrocytes, 48 h | AID 504832; note: potency is the fitted concentration of half-maximal effect
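Read-out is firefly luciferase luminescence from an integrated reporter in P. falciparum, so falling signal marks reduced parasite growth. Infected erythrocytes were at 2% hematocrit and 0.1% parasitemia (final) in Albumax-supplemented RPMI 1640.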
HCMV inh: human cytomegalovirus inhibition; HFF cells, HCMV-luciferase reporter, 72 h; stronger effect = lower value; activity change, negative = inhibition, % at 57.5 µM; 4.5% of 410,000 active; AID 1259415; in the data active = activity change below about -60%; inconclusive = no clear call, values can overlap the other calls; inactive = above about -39%
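Two-dose cell screen: HFF monolayers treated with compounds and infected with luciferase-expressing HCMV at 1 PFU/cell, 72 h at 37C, then lysed for luciferase measurement.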
HCV inhibitor: blocks hepatitis C virus; Huh7.5.1 HCVcc-Cre infection, luciferase reporter, 44 h; Potency, µM (top dose mostly 41.8 µM), without a hit: top-dose activity change, negative = inhibition, most hits filed as inhibitors; 3.4% of 340,000 active; AID 651820; note: potency is the fitted concentration of half-maximal effect
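Compounds are dispensed onto cells plated 4 h earlier at 1,000 per well, with HCVcc-Cre virus (about 0.5 moi) added next. Following 44 h of culture, luminescent signal is measured for 15 sec after 15 min with substrate at room temperature.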
Pf growth 96h: P. falciparum growth inhibition at 96 hours; 6.9% of 320,000 active; P. falciparum luciferase reporter growth, 96 h; Potency, µM (highest dose often 28.7 µM), for inactives: at the highest dose activity change, negative = inhibition, usual class: inhibitors; note: potency is the fitted concentration of half-maximal effect
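Delayed-death screen, second-generation endpoint: infected erythrocytes, 2% hematocrit, 0.05% parasitemia final; 96 hours at 37 C, 5% CO2; luciferase detection reagent; luminescence decrease equals reduced growth.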
Active calls of the source: *; ? = inconclusive; . = no result shown; + = active, no number; [ ] = dose if it differs, or a comment. An excerpt weighted towards active compounds, which were near 13% of everything screened. Unless noted, calls come from the whole dose curve; as a rule, active = well fitted inhibition curve with a large enough effect; inconclusive = small, poorly fitted or top-dose-only effect, or another doubt; inactive = no such curve, though single readings can be large or run the other way. % is set by controls: 0 for no effect and ±100 for the full control effect.

SMILES	Pf growth 48h	HCMV inh	HCV inhibitor	Pf growth 96h
O=C(Nc1cccc(C(F)(F)F)c1)C1CCCCC1	.	21	7%	18%
CCN(CC)S(=O)(=O)c1csc(C(=O)NCc2ccccc2)c1	-10%	-71*	?	28%
CCN(c1cccc(C)c1)S(=O)(=O)c1cc2c(cc1C)n(C)c(=O)c(=O)n2C	.	-7	.	.
c1ccc2[nH]c(-c3cscn3)nc2c1	85%	-90*	-12%[8.37 µM]	14%
Cc1ccc2oc(NC3=NC4(CCCC4)C4=C(CCCC4=O)N3)nc2c1	.	48	.	.
O=C(CSc1nnnn1C1CCCCC1)Nc1cccc(NC(=O)c2ccco2)c1	?	-19	?	?
Cc1cc(N2CCN(C)CC2)nc2ccc(NC(=S)N3CCN(c4ccc(F)cc4)CC3)cc12	-17%	-33	10µM*	3.7µM*
CCOc1cc(NC(=S)NCC2CCCO2)c(OCC)cc1NC(=O)c1ccc(C)cc1 (configuration not stated)	-2%	51	?	?
CSc1ccc(C(=O)C2CCCN(C(=O)c3nonc3C)C2)cc1 (configuration not stated)	15µM*	-14	?	29%
CCc1nnc(NC(=O)c2ccc(S(=O)(=O)N3CCCc4ccccc43)cc2)o1	7.4µM*	-64*	?	.
O=c1[nH]n(CC2COC3(CCCCC3)O2)c(=O)c2ccccc12 (configuration not stated)	58%	218	11%	8.3µM*
COc1ccc(Nc2nnc(SC(C(=O)Nc3ccc(OC)c(Cl)c3)c3ccccc3)s2)cc1 (configuration not stated)	?	?	?	9.3µM*
CCOc1ccc2nc(SCC(=O)NCc3ccco3)sc2c1	8.3µM*	-7	?	-6%
CN(C)S(=O)(=O)c1ccc(C(=O)Nc2ccc(S(=O)(=O)NC3=NCCCCC3)cc2)cc1	.	-10	-10%	?
O=C(Nc1ccc(Cl)cn1)C1CCCN(c2ncnc3c2nc2n3CCCCC2)C1 (configuration not stated)	0%	-23	?	?
O=C(c1cc2nc(-c3ccco3)cc(C(F)(F)F)n2n1)N1CCCc2ccccc21	25%	-13	5%	?
Cc1c(NC(=O)c2ccc(Cl)cc2)cc(C(C)C)c(O)c1S(=O)(=O)c1ccccc1	.	-15	.	.
O=C(CSc1nccn1Cc1ccccc1)Nc1ccc2c(c1)OCCO2	.	54	.	.
CCOc1ccc(S(=O)(=O)N2CCN(C(=O)c3oc4ccc(OC)cc4c3C)CC2)cc1	10µM*	-11	?	?
O=C(O)c1ccc(N2C(=O)c3[nH]nc(-c4ccccc4)c3C2c2cccc(F)c2)cc1 (configuration not stated)	.	7	.	.
CCCCn1nnnc1SCC(=O)NC1CCCCC1	-1%	-99*	9%	68%
CC(=O)Oc1ccc(-c2ccc(C(=O)Nc3cccc(S(=O)(=O)N4CCOCC4)c3)cc2)cc1	?	-98*	?	?
CCOC(=O)c1cnc(-n2nc(C)cc2C)nc1NNc1ncc(-c2ccccc2)cn1	3.3µM*	.	?	1.7µM*
COc1ccc(-c2noc(C3CC(=O)N(c4ccc(C)c(F)c4)C3)n2)c(OC)c1 (configuration not stated)	.	14	.	.
CCOC(=O)c1cnc(-n2nc(C)cc2C)nc1NC(C)c1ccccc1 (configuration not stated)	2.1µM*	-97*	?	?
SMILES	Pf growth 48h	HCMV inh	HCV inhibitor	Pf growth 96h
CNC(=S)NC1CC2CCCC(C1)N2Cc1ccco1 (configuration not stated)	12%	-8	4%	34%
Cc1c(Cl)cccc1-n1nc(C)c2c(C)cc(=O)n(CC(=O)N3CCCc4ccccc43)c21	.	-21	.	.
COc1ccc(/C=C(\C#N)c2nc3ccc(C)cc3[nH]2)cc1Oc1ccc(C(F)(F)F)cc1[N+](=O)[O-]	?	-68*	?	?
CCC1CN(C(=O)Nc2cccc3c2CCCC3)c2cc(Cl)ccc2O1 (configuration not stated)	.	-32	.	.
c1ccc(-c2nnc(CN3CCN(c4ccccn4)CC3)o2)cc1	.	21	.	.
CCc1nc2c(OCCc3cccc(OC)c3)cccn2c1N(C=O)Cc1ccccc1	.	-7	.	.
COc1ccc(NC(=O)c2cnc(Nc3ccc(C)c(Cl)c3)c3ccccc23)c(OC)c1	.	4	.	.
COc1cc(/C=N/NC(=O)COc2cccc(F)c2)ccc1OS(=O)(=O)c1ccc(C)cc1	?	?	?	8.3µM*
CCc1cc2c(NCCC(=O)O)ncnc2s1	18%	-8	9%	12µM*
CC(=O)c1c(C)[nH]c(C(=O)OCC(=O)Nc2cc(C)on2)c1C	4%	50	?	.
Cc1ccc(C)c(NC(=O)C(Sc2nncn2C)c2ccccc2)c1 (configuration not stated)	-5%	29	-17%	?
O=C(NCc1ccc(Cl)cc1)N1CCN(Cc2ccccc2)CC1	0%	-93*	?	10%
CCCNc1nc(NCC)nc(OC)n1	5%	?	-1%	?
CCN(CC)S(=O)(=O)c1ccc(N2CCCC2)c(NC(=O)Cc2ccccc2)c1	?	-21	?	?
O=C(NN=Cc1ccc(N2CCOCC2)s1)c1ccc([N+](=O)[O-])cc1	.	3	22µM*	.
CC(=O)Nc1ccc(NC(=O)C(Cc2ccccc2)NS(=O)(=O)c2ccc3c(c2)oc(=O)n3C)cc1 (configuration not stated)	.	8	.	.
COc1ccc(C=CC(=O)c2ccc(OC)c(OC)c2)cc1O	.	47	.	.
COc1ccccc1C1OC(c2cccc([N+](=O)[O-])c2)=NN1C(C)=O (configuration not stated)	27%	?	4%	5%
O=C(N/N=C/c1c[nH]c2ccccc12)c1cc(-c2ccccc2)n[nH]1	-5%	35	?	1%
COc1ccc(-c2nc3n(n2)C(c2ccc(OC)cc2)C(C(=O)Nc2cccnc2)=C(C)N3)cc1 (configuration not stated)	.	-1	.	.
Cc1cc(N2CCN(C)CC2)nc2ccc(NC(=S)N3CCCCC3)cc12	3.3µM*	?	-5%	9.3µM*
CC(C)(C)c1ccc(NC(=O)N2CCN(c3ccc([N+](=O)[O-])cn3)CC2)cc1	5.2µM*	-94*	?	2.3µM*
CC[n+]1c(C)n(C)c2cc(S(=O)(=O)N(C)C)ccc21	0%	-4	8%	66%
Cc1cc(C)c2c(n1)nn1c(NCCCn3ccnc3)cc(C)nc21	10%	.	4%	?
COc1ccc(C)cc1NC(=O)c1ccc2c(c1)CCN2S(=O)(=O)c1ccc(Cl)cc1	.	-11	.	.
SMILES	Pf growth 48h	HCMV inh	HCV inhibitor	Pf growth 96h
CCc1ccc(/C=C2\SC(=S)N(CCCC(=O)Nc3ccccc3C(=O)O)C2=O)cc1	-3%	+	1%	17µM*
COc1ccccc1NC(=O)c1cc2n(n1)C(C(F)(F)F)CC(c1ccc3c(c1)OCO3)N2 (configuration not stated)	?	-25	?	77%
NNC(=O)c1oc2nc(-c3ccco3)cc(-c3ccco3)c2c1N	?	-20	-2%	?
C/C(=N\NC(=O)c1nnn(-c2nonc2N)c1-c1ccc2c(c1)OCO2)c1ccc(C)cc1	?	-33	0%	13µM*
Cc1ccc(CSC2=Nc3ccccc3C3=NC(=O)CN23)cc1	?	?	7.9µM*	?
CCN(c1ccccc1)c1nnc(NC(=O)Nc2ccc(C)cc2)s1	.	-7	.	.

Source: PubChem BioAssay
